Our source for the Potency values is PubChem BioAssay (NCATS).

“And” between values parts separate entries of the source, which are not always exact repeats. Equal values may be shown once. Records with an inconclusive call do not appear. A number with no mark means an inactive call. The source made the active and inactive calls. Calls come from the whole dose curve; as a rule, active = well fitted curve in the direction sought with a large enough effect; inconclusive = small, poorly fitted or top-dose-only effect, or another doubt; inactive = no such curve, though single readings can be large; an effect the other way counts as inactive or inconclusive. Non-standard residues stand in square brackets, D forms with d. Residues, ends and D or L forms follow the SMILES beside them. *: point of attachment. Sta = CC(C)C[C@H](N)[C@@H](O)CC(=O)O; Isovaleryl = CC(C)CC(=O)*

Test [1] is described as follows: qHTS of pediatric cancer cell lines to identify multiple opportunities for drug repurposing: Primary screen for DAOY cells (AID 1347090). Note: nearly all actives have a fitted effect of over 55% in size. Note: potency is the fitted concentration of half-maximal effect. In outline:
(§1)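 Cell viability, CellTiter-Glo luminescence; 500-1,000 cells/well, 8- or 11-point titration, 48 h compound exposure at 37 degrees C, 5% CO2. Controls: DMSO neutral, bortezomib 2.3 µM final as positive.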
A general note: qHTS replaces the single test concentration by a dilution series.

Test [2] is described as follows: qHTS of pediatric cancer cell lines to identify multiple opportunities for drug repurposing: Primary screen for SJ-GBM2 cells (AID 1347091). Note: potency is the fitted concentration of half-maximal effect. In outline: as §1
A short description of test [3]: qHTS of pediatric cancer cell lines to identify multiple opportunities for drug repurposing: Primary screen for A673 cells (AID 1347092). Note: nearly all actives have a fitted effect of over 45% in size. Note: potency is the fitted concentration of half-maximal effect. In outline: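 Titration-based qHTS on A673 cells: MIPE compounds spanned 11 points (0.78 nM to 46 µM final), NPC compounds 8 points (0.59 nM to 46 µM final). Viability after 48 h was measured by ATP luminescence.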
The nature of test [4]: qHTS of pediatric cancer cell lines to identify multiple opportunities for drug repurposing: Primary screen for SK-N-MC cells (AID 1347093). Note: potency is the fitted concentration of half-maximal effect. In outline: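 Metabolically active cells were quantified by ATP-dependent luminescence (CellTiter-Glo, 15 min at room temperature) following 48 h treatment. Cells had been plated at 500-1,000 per well and settled for 5 h beforehand.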

The nature of test [5]: qHTS of pediatric cancer cell lines to identify multiple opportunities for drug repurposing: Primary screen for BT-37 cells (AID 1347094). Note: potency is the fitted concentration of half-maximal effect. The method, boiled down: (§2)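 Cells plated at 500-1,000/well in growth medium, compounds added after 5 h. MIPE tested at 11 points (from 0.78 nM), NPC at 8 points (from 0.59 nM). CellTiter-Glo luminescence after 48 h; concentration-response curves from primary screen.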

A short description of test [6]: qHTS of pediatric cancer cell lines to identify multiple opportunities for drug repurposing: Primary screen for NB-EBc1 cells (AID 1347095). Note: potency is the fitted concentration of half-maximal effect. The method, boiled down:
as §2

A short description of test [7]: qHTS of pediatric cancer cell lines to identify multiple opportunities for drug repurposing: Primary screen for U-2 OS cells (AID 1347096). Note: nearly all actives have a fitted effect of over 50% in size. In outline: (§3)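 Cells (500-1,000/well) rested 5 h, then received compounds for 48 h; metabolically active cells were measured by CellTiter-Glo luminescence. Final concentrations spanned up to 46 µM (MIPE, 11-point) or 0.59 nM-46 µM (NPC, 8-point) in primary screens, 11-point in follow-ups.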

Test [8] is described as follows: qHTS of pediatric cancer cell lines to identify multiple opportunities for drug repurposing: Primary screen for Saos-2 cells (AID 1347097). Note: nearly all actives have a fitted effect of over 40% in size. Note: potency is the fitted concentration of half-maximal effect. The method, boiled down:
as §2

Test [9] is described as follows: qHTS of pediatric cancer cell lines to identify multiple opportunities for drug repurposing: Primary screen for SK-N-SH cells (AID 1347098). Note: nearly all actives have a fitted effect of over 65% in size. Note: potency is the fitted concentration of half-maximal effect. In outline:
as §3

Test [10] can be described thus: qHTS of pediatric cancer cell lines to identify multiple opportunities for drug repurposing: Primary screen for NB1643 cells (AID 1347099). Note: nearly all actives have a fitted effect of over 50% in size. Note: potency is the fitted concentration of half-maximal effect. The method, boiled down:
as §2

On to `O=C(O)c1cn(-c2ccc(F)cc2)c2cc(N3CCNCC3)c(F)cc2c1=O`, for which the Potency entry in test [1], in test [2], in test [3], in test [4], in [5] and in test [6] was “inactive” throughout. Besides, the Potency entry in test [7], in test [8], in [9] and in test [10] was “inactive” in each case.

`C=CCc1cc(OC)c(O)c(C(=O)NCCO)c1`: the Potency result in [1], in test [2], in [3], in test [4], in [5] and in test [6] was “inactive” throughout. In addition, the Potency entry in test [7], in test [8], in [9] and in [10] was “inactive” throughout.

`CC(C)[C@H](N)C(=O)OCCOCn1cnc2c(=O)[nH]c(N)nc21`: the Potency result in test [1], in test [2], in [3], in test [4], in [5] and in test [6] was “inactive” throughout. Also, the Potency result in [7], in [8], in test [9] and in [10] was “inactive” in each case.

For the molecule `Clc1ccc2c(N3CCN(CCCN4CCN(c5ccnc6cc(Cl)ccc56)CC4)CC3)ccnc2c1`, the Potency result in test [1], in [2], in [3], in [4], in [5] and in [6] was “inactive” each time. For the same molecule, the Potency entry in test [7], in [8], in test [9] and in test [10] was “inactive” in each case.

As to `Cn1c(NCCN(CCO)CCCc2ccc([N+](=O)[O-])cc2)cc(=O)n(C)c1=O`, the Potency result in test [1], in [2], in test [3], in [5], in [6] and in test [7] was “inactive” throughout. The Potency result in test [8] and in [9] was “inactive” each time.

Consider `CCOC(=O)C1=C(O)C(=O)N(Cc2ccccc2)C1`, for which the Potency result in test [1], in test [2], in [4], in test [6], in test [7] and in test [8] was “inactive” each time. The Potency entry in test [9] and in test [10] was “inactive” throughout.

On to `CCC(C)(Oc1ccc(C2(c3ccc(OC(C)(CC)C(=O)O)cc3)CCCCC2)cc1)C(=O)O` (stereo not given), for which the Potency result in test [1], in [2], in test [3], in test [4], in test [5] and in test [6] was “inactive” in each case. For the same molecule, the Potency entry in [7], in [9] and in test [10] was “inactive” throughout.

Regarding `CCc1nc(N)nc(N)c1-c1ccc(Cl)cc1`, the Potency was 5.31 µM (active) and 18.7 µM (active) in test [1]; 2.66 µM (active) and 4.18 µM (active) in test [2]; 10.6 µM (active) and 14.8 µM (active) in test [3]; 668 nM (active) and 1.18 µM (active) in [4]; 6.92 µM (active) in test [5]; 2.66 µM (active) and 5.26 µM (active) in [6]. Moreover, the Potency result in [8], in test [9] and in test [10] was “inactive” in each case.

Turning to `O=C(NCCO[N+](=O)[O-])c1cccnc1`, the Potency result in test [1], in test [2], in [3], in test [5], in test [6] and in [7] was “inactive” throughout. Besides, the Potency entry in test [8] and in test [9] was “inactive” each time.

Consider `CC(C)CC(=O)N[C@H](C(=O)N[C@H](C(=O)N[C@@H](CC(C)C)[C@@H](O)CC(=O)N[C@@H](C)C(=O)N[C@@H](CC(C)C)[C@@H](O)CC(=O)O)C(C)C)C(C)C` (Isovaleryl-VV[Sta]A[Sta]-OH), for which the Potency entry in test [1], in test [2], in test [4], in [5], in test [7] and in [8] was “inactive” throughout. The Potency result in [9] and in test [10] was “inactive” throughout.

Regarding `O=C1c2c(O)cc(O)cc2OC(c2ccc(O)c(O)c2)C1O` (stereo not given), the Potency entry in test [1], in [2], in test [3], in [5], in test [6] and in [7] was “inactive” throughout. In addition, the Potency is 4.69 µM (active) in test [4] and 30.4 µM (active) in [9].

Regarding `Cc1c(OCC(F)(F)F)ccnc1CS(=O)c1nc2ccccc2[nH]1` (stereo not given), the Potency entry in test [1], in test [2], in [3], in test [5], in test [6] and in [7] was “inactive” throughout. In addition, the Potency result in test [8], in [9] and in [10] was “inactive” each time.

For the molecule `CNC[C@H](O)c1ccc(O)c(O)c1`, the Potency result in test [1], in test [2], in test [4], in test [5], in [7] and in test [8] was “inactive” each time. Moreover, the Potency entry in [9] is “inactive”. Besides, the Potency in [3] is 42.9 µM (active).

`COc1c(O)cc2c(c1O)[C@@H]1O[C@H](CO)[C@@H](O)[C@H](O)[C@H]1OC2=O`: the Potency entry in test [1], in [2], in test [3], in [4], in [5] and in test [6] was “inactive” in each case. Moreover, the Potency result in test [7], in test [9] and in test [10] was “inactive” each time.

On to `CC(C)c1ccc2c(c1)c(SC(C)(C)C)c(CC(C)(C)C(=O)O)n2Cc1ccc(Cl)cc1`, for which the Potency is 23.5 µM (active) in [1]; 20.9 µM (active) in [2]; 8.33 µM (active) in test [4]; 27.3 µM (active) in test [5]; 29.6 µM (active) in [8]; 16.6 µM (active) in test [10]. Also, in [7], the Potency result is “inactive”.

Turning to `CN1CCC(=C2c3ccccc3CCc3sccc32)CC1`, the Potency entry in test [1], in test [2], in [6], in [7] and in test [8] was “inactive” each time. Moreover, the Potency was 29.6 µM (active) in test [4] and 13.6 µM (active) in test [9].

Turning to `COc1cc2c(N3CCN(C(=O)Nc4ccc(OC(C)C)cc4)CC3)ncnc2cc1OCCCN1CCCCC1`, the Potency entry in test [1], in [2], in test [6] and in test [7] was “inactive” each time. In addition, the Potency in test [3] is 29.6 µM (active); in test [4], 23.5 µM (active); in test [9], 27.1 µM (active) and 17.2 µM (active).

As for `Cc1c(C(=O)NN2CCCCC2)nn(-c2ccc(Cl)cc2Cl)c1-c1ccc(Cl)cc1`, the Potency result in test [1] and in test [7] was “inactive” in each case. The Potency is 13.2 µM (active) in [2]; 4.69 µM (active) in test [3]; 21.1 µM (active) and 7.43 µM (active) in test [4]; 3.85 µM (active) in test [5]; 27.3 µM (active) and 30.4 µM (active) in test [9].

In the case of `Cc1cccc(-c2[nH]ncc2-c2ccc3ncccc3n2)n1`, the Potency result in [1], in test [2], in test [3], in test [4], in [6] and in test [7] was “inactive” in each case. For the same molecule, the Potency entry in test [8], in test [9] and in [10] was “inactive” each time.

With `Cc1nc(-c2ccc(OCC(C)C)c(C#N)c2)sc1C(=O)O`, the Potency result in test [1], in test [2], in test [3], in test [5], in [6] and in test [7] was “inactive” throughout. The Potency entry in test [8], in test [9] and in [10] was “inactive” in each case.
